The list is not random: actives were taken first. Their share in the collection is about 4.7%.
Efflux pump mplx = blocks antifungal efflux pumps in multiplex yeast assay. 330,000 compounds, 0.44% hits. inhibition, % at 10 µM. S. cerevisiae Candida pump triplex, Nile Red efflux;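 active = plate passing quality check with inhibition over a set limit, or well fluorescence over plate mean plus 4 SD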;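 note: Nile Red retained in pooled yeast measured as flow cytometry median fluorescence; 0% = buffer negative control and 100% = Enniatin B positive control; higher means more Nile Red kept so more efflux inhibition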
eIF4H inh = inhibitors of RNA binding by human eIF4H | eIF4H fluorescence polarization binding assay | 290,000 compounds, 0.94% hits | Q15056 | inhibition, % at 35 µM;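 note: calls also rest on retests at 20 µM and on dose response follow-up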
SUMO HTRF inh = SUMOylation inhibition; P63279; HTRF SUMOylation assay, SAE1/SAE2 + UBC9, in vitro; inhibition, % at 35 µM; 290,000 compounds, 0.36% hits; in the data active = inhibition above about 50%, passing the limit was not always enough
Target sequence (P63279 whole entry, looked up): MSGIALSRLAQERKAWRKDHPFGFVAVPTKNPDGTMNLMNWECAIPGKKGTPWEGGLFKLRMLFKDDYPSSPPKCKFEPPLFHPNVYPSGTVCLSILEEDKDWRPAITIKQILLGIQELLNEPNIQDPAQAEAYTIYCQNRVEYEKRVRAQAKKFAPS
ALR inh = blocks human ALR sulfhydryl oxidase activity; AID 485317; purified ALR, DTT oxidation, H2O2 HRP-luminol luminescence; 290,000 compounds, 3.8% hits; P55789; inhibition, % (test concentration not listed);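 active = mean replicate inhibition above about 79%, with every replicate also reaching it, limit read from the data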
Target sequence (P55789 whole entry, looked up): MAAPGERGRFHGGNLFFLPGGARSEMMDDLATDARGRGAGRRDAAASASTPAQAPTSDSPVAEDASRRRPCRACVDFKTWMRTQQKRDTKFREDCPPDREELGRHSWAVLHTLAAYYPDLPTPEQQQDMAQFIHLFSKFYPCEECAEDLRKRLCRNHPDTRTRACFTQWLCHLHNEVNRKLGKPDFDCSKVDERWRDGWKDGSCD
PABP1 MLLE inh = inhibitors of microRNA-mediated deadenylation, human PABP1 MLLE binding | P11940 | GST-MLLE / FITC-PAM2 fluorescence polarization | inhibition, % at 20 µM | 360,000 compounds, 0.36% hits; in the data active = inhibition above about 35%, passing the limit was not always enough;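 note: plate controls were DMSO wells with GST-MLLE for no effect and wells lacking GST-MLLE protein for full effect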
PABP polyA inh = PABP-poly(A) binding inhibition. P11940. PABP-poly(A) RNA binding, fluorescence polarization. inhibition, % at 35 µM. 290,000 compounds, 1% hits. AID 2014;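 note: calls also rest on retests at 20 µM and on dose response follow-up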
Active calls of the source: *. Unless noted, the rule behind the calls is not given here.

For COCOc1ccc(C=O)cc1OCOC the results were Efflux pump mplx 0, ALR inh -4 and PABP1 MLLE inh -2.
NCCN1C(=O)S/C(=C\c2ccc3c(c2)OCO3)C1=O was read as Efflux pump mplx 0, eIF4H inh -18, SUMO HTRF inh 20, ALR inh 92*, PABP1 MLLE inh 20 and PABP polyA inh -4.
CCOc1ccccc1NC(=O)Cn1c(=O)n(-c2ccccc2)c(=O)c2oc3ccccc3c21 was read as Efflux pump mplx 0, eIF4H inh 2, SUMO HTRF inh 6, ALR inh 2, PABP1 MLLE inh -2 and PABP polyA inh -18.
`COc1ccc(NC(=O)COC(=O)C2CCN(S(=O)(=O)c3ccccc3)CC2)cc1Cl` gave Efflux pump mplx 0, ALR inh -4 and PABP1 MLLE inh 8.
For N#C/C(=C\c1c(N2CCC(C(N)=O)CC2)nc2ccccn2c1=O)C(=O)NCc1ccco1 the results were Efflux pump mplx 0, eIF4H inh 62*, SUMO HTRF inh 32, ALR inh 5, PABP1 MLLE inh -7 and PABP polyA inh active.
Screening Cc1cccc(N2CCN(C(=O)c3ccc4nccnc4c3)CC2C)c1 (configuration not stated) returned Efflux pump mplx 0, ALR inh 65 and PABP1 MLLE inh -2.
COc1ccc2nc(NC(=O)CSc3nccc(C)n3)sc2c1 was read as Efflux pump mplx 0, eIF4H inh -3, SUMO HTRF inh -15, ALR inh -5, PABP1 MLLE inh -4 and PABP polyA inh -8.
For CN1/C(=C\C(=O)CSc2nnc(NCc3ccccc3)s2)C(C)(C)c2ccccc21 the results were Efflux pump mplx 2, eIF4H inh 69*, SUMO HTRF inh -32, ALR inh -1, PABP1 MLLE inh -56 and PABP polyA inh active.
Nc1nn(S(=O)(=O)c2ccccc2)cc1-c1cccc([N+](=O)[O-])c1 was read as Efflux pump mplx 0, eIF4H inh active, SUMO HTRF inh -12, ALR inh -8, PABP1 MLLE inh 10 and PABP polyA inh 76*.
COc1ccc(C(=O)CSC#N)cc1OC was read as Efflux pump mplx 0, eIF4H inh -2, SUMO HTRF inh 10, ALR inh 99*, PABP1 MLLE inh 28 and PABP polyA inh 11.
CCOc1ccc(NC(=O)CN(C)S(=O)(=O)c2cccc3cccnc23)cc1 was read as Efflux pump mplx 0, eIF4H inh -11, SUMO HTRF inh -9, ALR inh -10, PABP1 MLLE inh 11 and PABP polyA inh 11.
O=S1(=O)CCC(NC(=S)SCCOc2ccccc2)C1 (configuration not stated) was read as Efflux pump mplx 0, eIF4H inh 0, SUMO HTRF inh 21, ALR inh -5, PABP1 MLLE inh 40* and PABP polyA inh -5.
`O=C(NCc1ccco1)c1cccs1` gave Efflux pump mplx 0, eIF4H inh -5, SUMO HTRF inh 22, PABP1 MLLE inh 4 and PABP polyA inh -7.
For Cc1ccc(NC(NC(=O)c2ccccc2[N+](=O)[O-])C(Cl)(Cl)Cl)cc1 (configuration not stated) the results were Efflux pump mplx 0, eIF4H inh -1, SUMO HTRF inh -5, ALR inh 99*, PABP1 MLLE inh -1 and PABP polyA inh 6.
Cc1ccc(Nc2nnc(SCC(=O)NCCN3C(=O)CSC3=O)s2)cc1C was read as Efflux pump mplx 0, eIF4H inh -3, SUMO HTRF inh 8, ALR inh 34, PABP1 MLLE inh -83 and PABP polyA inh 121*.
Cc1ccc([N+](=O)[O-])cc1N=Nc1c(C)[nH]n(C(N)=S)c1=O was read as Efflux pump mplx 0, eIF4H inh -11, SUMO HTRF inh 7, ALR inh 98*, PABP1 MLLE inh 30 and PABP polyA inh 2.
For N#Cc1c(-c2cccc(Cl)c2)[nH]c(=S)[nH]c1=O the results were Efflux pump mplx 0, eIF4H inh 0, SUMO HTRF inh 14, ALR inh 80*, PABP1 MLLE inh 53* and PABP polyA inh 4.
CCN(CC)C(=O)CSc1nc(O)c(Cc2ccc(OC)cc2)c(=O)[nH]1 was read as Efflux pump mplx 0, eIF4H inh -6, SUMO HTRF inh 1, ALR inh 98*, PABP1 MLLE inh 6 and PABP polyA inh 4.
For CCOc1ccc(C(Nc2ccc(C)cc2)P2(=O)OCCC(C)O2)cc1 (configuration not stated) the results were Efflux pump mplx 0, eIF4H inh -4, SUMO HTRF inh 2, ALR inh 98*, PABP1 MLLE inh 15 and PABP polyA inh 9.

Screens as filed in PubChem.
